Source: PubChem
Compounds with a hit are over-represented: about 3% of the library has one in this group of screens.
Tau fluor cs: counter-screen for tau fibril formation inhibitors | hit rate 0.93% among 280,000 | tau K18 P301L Alexa594 fluorescence, heparin fibrillization | AID 1463 | Potency, µM (titrated, usually from 57.7 µM), without a hit: at the top dose activity change, negative = decrease; note: nearly all actives have a fitted effect of over 55% in size
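Human K18 P301L tau (15 uM unlabeled plus 0.24 uM Alexa 594-labeled, final) in 100 mM sodium acetate pH 7 was mixed with compound and 20 uM heparin and incubated 6 hr at 37 C.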
TexasRed fluor: counter-screen for TRb-SRC2 inhibitors: fluorescence interference; TRb/SRC2 Texas Red total fluorescence interference; Potency, µM (highest dose often 106 µM), inactives show top-dose fluorescence change, negative = quenching; hit rate 0.29% among 280,000; AID 1479; active = well fitted curve in either direction with a large enough effect; inconclusive = small, poorly fitted or top-dose-only effect
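Flags fluorescent or light-absorbing compounds by total fluorescence, S + 2P, at 555 nm excitation and 632 nm emission. Mixture: 20 nM Texas Red SRC2 peptide, 0.6 uM human TRb LBD, 1 uM T3, 5% DMSO; compound exposure 5 h at ambient temperature.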
Tau ThT inhib: blocks human tau fibril formation measured by thioflavin T | recombinant tau K18 P301L (four-repeat tau fragment), heparin-induced fibrillization, ThT fluorescence | Potency, µM (titrated, usually from 57.4 µM), inactives show top-dose activity, negative = inhibition, actives largely listed as inhibitors | AID 1460 | hit rate 2.1% among 270,000 | P10636; note: nearly all actives have a fitted effect of over 55% in size
Target sequence (P10636 561-689 P618L limits assumed): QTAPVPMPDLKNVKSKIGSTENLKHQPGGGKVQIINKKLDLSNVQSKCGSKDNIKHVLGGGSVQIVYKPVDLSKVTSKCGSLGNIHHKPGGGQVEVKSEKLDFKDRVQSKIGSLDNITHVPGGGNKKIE
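Aggregation was driven by heparin (20 uM final) acting on recombinant tau […] bearing P301L in 100 mM sodium acetate pH 7; fibrils were detected with Thioflavin T.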
TRb SRC2 PPI: inhibitors of human thyroid hormone receptor beta-SRC2 interaction; hit rate 0.065% among 280,000; AID 1469; Potency, µM (doses to about 106 µM), without a hit: top-dose activity change, negative = inhibition, hits mostly inhibitors; TRbeta-SRC2 peptide binding, fluorescence polarization; receptor liganded with 1 µM T3;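 note: plate controls were bound peptide for no effect and peptide without receptor for full effect; nearly all actives have a fitted effect of over 50% in size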
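Fluorescence polarization of 20 nM Texas Red SRC2 peptide with 0.6 uM human TRb ligand-binding domain, in Tris buffer with 1uM T3 and 5% DMSO. Incubated 5 hr ambient; normalized to unbound and bound controls.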
Tau FP inhib: inhibitors of human tau fibril formation. AID 1468. K18 P301L tau heparin fibrillization, Alexa594 FP, 6 h. hit rate 0.39% among 280,000. Potency, µM (doses to about 57.7 µM), for inactives: at the highest dose activity, negative = inhibition, most hits filed as inhibitors. P10636; note: nearly all actives have a fitted effect of over 55% in size
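Human K18 P301L fragment (15 uM unlabeled plus 0.24 uM Alexa 594-labeled) in 100 mM sodium acetate pH 7 with compound, aggregation induced by 20 uM heparin for 6 hr at 37 C. ThT (30 uM) added for 1 hr, then Alexa 594 FP read.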
* marks the source's active call; other numbers are inactive results; ? = inconclusive; · = no result shown; [ ] = remark or other dose. Unless noted, calls come from the whole dose curve; as a rule, active = well fitted curve in the direction sought with a large enough effect; inconclusive = small, poorly fitted or top-dose-only effect, or another doubt; inactive = no such curve, though single readings can be large; an effect the other way counts as inactive or inconclusive. Unless noted, % is set by controls: 0 for no effect and ±100 for the full control effect; potency is the fitted concentration of half-maximal effect.

SMILES	Tau fluor cs	TexasRed fluor	Tau ThT inhib	TRb SRC2 PPI	Tau FP inhib
COc1ccc(-n2c(-c3ccccc3F)nc3c(cnn3-c3ccc(C)cc3)c2=O)cc1	-15.6%	-0.1%	-4.0%	-1.7%	3.1%
CCOC(=O)C1=C(CC)OC(N)=C(C#N)C1c1cccs1 (stereo not given)	-21.7%	-1.5%	-18.8%	0.4%	-11.0%
CC(C)(C)OC(=O)N1CCC(c2c(C(=O)NCCCN3CCc4ccccc4C3)cnn2-c2ccccc2)CC1	-5.4%	-3.9%	-3.6%	0.8%	-9.5%
CCc1cccc(CC)c1NC(=O)c1cc(S(=O)(=O)N2CCc3ccccc32)cn1C	?	-23.1%	-7.2%	0.2%	9.4%
COc1cc(/C=C/c2ccc3c([N+](=O)[O-])cccc3n2)ccc1OCC(=O)O	-16.4%	-11.1%	3.16µM*	-0.2%	-0.7%
Nc1ccc(O)c(-c2nc3ccccc3s2)c1	?	?	10µM*	-3.0%	?
Oc1ccc2ccccc2c1N=Nc1ccccc1F	?	0.4%	15.8µM*	-1.6%	-0.4%
Cc1ccc(S(=O)(=O)Nc2nc3ccccc3nc2Nc2cccc(S(=O)(=O)N3CCCC3)c2)cc1	-21.7%	-0.9%	?	4.6%	12.6%
COC(=O)c1cnn(-c2nc(OC)cc(OC)n2)c1C	6.4%	1.4%	-0.5%	2.2%	0.6%
O=C(O)c1cc(NC(=O)c2ccc(Cl)c([N+](=O)[O-])c2)cc(C(=O)O)c1	-0.7%	-4.5%	-2.5%	5.6%	1.7%
O=C(NCc1ccco1)c1ccc2c(c1)N(Cc1ccccc1F)C(=O)c1ccccc1S2=O (stereo not given)	-26.8%	-10.5%	-0.6%	1.1%	-13.5%
Cc1ccc(N2CCN(C(=S)c3ccc(-c4ccccc4[N+](=O)[O-])o3)CC2)cc1	?	0.4%	?	1.8%	-4.3%
O=C(Nc1ccc(C2=NCCN2)cc1)c1ccc(C(=O)Nc2ccc(C3=NCCN3)cc2)c([N+](=O)[O-])c1	?	-1.4%	4.47µM*	-5.7%	-5.2%
CC(=O)c1ccc(NC(=S)NCCc2cccc(Cl)c2)cc1	?	-0.5%	3.3%	5.4%	25.1µM*
Cc1ncsc1C(=O)N1N=C2/C(=C/c3ccc(N4CCOCC4)cc3)CCCC2C1c1ccc(N2CCOCC2)cc1 (stereo not given)	-21.9%	0.4%	14.1µM*	-6.2%	5.4%
COc1cccc(=O)c2c(C)n(-c3ccc(C(=O)O)cc3)c(C)c12	-13.8%	3.5%	15.8µM*	-3.1%	?
O=[N+]([O-])c1cccc(S(=O)(=O)Nc2nc3ccccc3nc2Nc2cccc(S(=O)(=O)N3CCCCC3)c2)c1	?	-0.7%	15.8µM*	-12.9%	-8.5%
Cc1ccc2c(c1)c1c(c(=O)n(-c3cccc(Cl)c3)c(=O)n1CC(=O)NCCC1=CCCCC1)n2C	-2.7%	-2.6%	2.3%	-7.7%	-6.9%
OCC1OC(C#Cc2ccccc2)C=CC1O (stereo not given)	-16.6%[11.6 µM]	-1.9%[11.2 µM]	?	-4.4%[11.2 µM]	-5.1%[11.6 µM]
Cc1[nH]c2c(C)cccc2c1CCNC(=O)c1cc2ccccc2oc1=O	?	0.6%	-17.5%	-0.1%	-4.6%
CCc1ccc(S(=O)(=O)c2cnc3ccc(OC)cc3c2N2CCCC(C)C2)cc1 (stereo not given)	-18.4%	1.9%	-13.1%	-0.6%	-2.1%
Cc1cccc(-n2c3nc(=O)[nH]c(=O)c-3cc3c(Cl)cccc32)c1C	-12.7%	?	-11.5%	-27.5%[53 µM]	-7.0%
CCOC(=O)c1ccc(NC(=O)Nc2ccc(OC)c(OC)c2)cc1	12.6µM*[quencher]	-1.2%	?	0.9%	?
N#CC1=C(N)N=C(SCc2cccc3ccccc23)C(C(N)=O)C12CCCCC2 (stereo not given)	?	-1.5%	20µM*	0.1%	-5.7%
O=C(NCCn1cc(SCc2ccc(Cl)cc2)c2ccccc21)c1cccs1	8.91µM*[quencher]	2.0%	?	12.4%	-19.4%
Cc1ccc2c(c1)-c1nc(-c3ccccc3)cc(-c3ccccc3)c1CO2	-16.1%	0.3%	-0.6%	1.5%	-14.7%
Cc1ccc2oc(C(=O)Nc3c(C(=O)Nc4ccccc4)oc4ccccc34)cc(=O)c2c1	-6.6%	-10.1%	-11.1%	-7.0%	-5.1%
O=C1c2ccccc2C(=O)C1c1nccc2ccccc12	-18.2%	-3.9%	1.41µM*	-0.4%	-8.2%
Cc1ccc2[nH]c3c(c2c1)CCc1cn[nH]c1-3	25.1µM*[quencher]	-15.3%	12.6µM*	8.3%	?
